According to PubChem BioAssay (NCI):
This is part of a sample that, as a whole, favours compounds with a hit. Of some 83,000 tested, about 20% had one in any assay.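 Negative percent growth values reflect cell death: -40 means 40% of the cells present at the start died, and -100 means all died.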 Calls of active or inactive are those of the source. Rule for the calls: active = growth percent below 10; inactive = the rest.

test system: RXF 393 renal; experiment: NCI-60 one-dose screen, 48 h (100 = growth as untreated, 0 = no growth, -100 = all killed); conditions: 10 µM unless noted

Row | SMILES | growth
1 | COc1ccccc1C(=O)NN1C(=O)/C(=C/C2=Cc3ccccc3OC2)SC1=S | 114% (inactive)
2 | COc1ccc(NC(=O)[C@H](CO)NC(=O)OC(C)(C)C)cc1C(=O)Nc1cccc(C2CC(=O)c3c(cc(OC)c(OC)c3OC)O2)c1 (some centres not stated) | 53% (inactive)
3 | COc1ccc(C2(SCCNCc3cc(N(C)C)ccn3)c3ccccc3C=Cc3ccccc32)cc1 | 8.16% (active)
4 | COc1ccc2[nH]c(O)c(N=NC(=O)COc3ccc(NC(=O)Nc4ccccc4)cc3)c2c1 | 39% (inactive)
5 | COc1cc(/C=C/C(=O)c2ccc(C)cc2)ccc1Oc1nc(Nc2ccc(F)cc2)nc(N(C)C)n1 | 47.8% (inactive)
6 | CCN(CC)CCOc1ccc(Nc2ncc3cc(-c4ccc(O)c(C#N)c4)c(=O)n(C)c3n2)cc1 | 22.3% (inactive)
7 | CC(/C=C1\SC(=S)N(CCCC(=O)NC(CC(C)C)C(=O)O)C1=O)=C\c1ccccc1 (configuration not stated) | 96.2% (inactive)
8 | COc1cc2c(c(OC)c1OC)C(=O)CC(c1cccc(NC(=O)c3cc(N)ccc3Cl)c1)O2 (configuration not stated) | 46% (inactive)
9 | CC(=O)OC[C@@]1(C)C2CC[C@]3(C)C(CC=C4C5CC(C)(C)CC[C@]5(C(=O)Nc5cccc(C)c5)CC[C@]43C)[C@@]2(C)C[C@@H](OC(C)=O)[C@@H]1OC(C)=O (some centres not stated) | 85.4% (inactive)
10 | CCCCc1c(Nn2cnnn2)no[n+]1[O-] | 39.5% (inactive)
11 | CC(C)Sc1nc(NCCc2c[nH]c3ccccc23)c(C#N)c(-c2ccc(F)cc2)n1 | -3.65% (active)
12 | C=C1CCC2C3(C)COC(c4ccc(F)cc4)OC3CCC2(C)C1CC(O)C1=CCOC1=O (configuration not stated) | 35.7% (inactive)
13 | NS(=O)(=O)c1ccc(N=Nc2c(O)n(CC(=O)Nc3ccccc3Cl)c3ccccc23)cc1 | 24.4% (inactive)
14 | Cc1ccccc1[C@H]1C(C(=O)c2ccc(Cl)cc2)C2(N[C@@H]1c1ccccc1)C(=O)Nc1ccc(Cl)cc12 (some centres not stated) | -67.7% (active)
15 | CCCCCCCCc1ccc(S(=O)(=O)Nc2ccc(CC)cc2C(=O)O)cc1 | 109% (inactive)
16 | CCC(C)(C)c1ccc(OCCCCN2CCN(c3ccncc3)CC2)cc1 | -7.66% (active)
17 | COc1ccc(C(=O)/C=C/c2ccc(Oc3nc(Nc4ccc(F)cc4)nc(N(C)C)n3)c(OC)c2)cc1 | 50.6% (inactive)
18 | S=c1c2ccccc2nc2n1CCc1c-2[nH]c2ccccc12 | 28.7% (inactive)
19 | CCOC(=O)COc1c(OC)c(OC)cc2oc(-c3cccc(C(=O)Nc4ccc(Cl)cc4)c3)cc(=O)c12 | 75.6% (inactive)

test system: SF-268 CNS; experiment: as above; conditions: 10 µM unless noted

Row | SMILES | growth
20 | C/C(=N\N=C1/C(=O)Nc2ccc(Cl)cc21)c1ccc2c(c1)Nc1ccccc1S2 | 35.7% (inactive)
21 | CCCSc1nc(NCCc2c[nH]c3ccccc23)c(C#N)c(-c2ccc(F)cc2)n1 | 53.8% (inactive)
22 | COc1cc(C2CC(c3cc(OC)c(OC)c(OC)c3)=NN2C(C)=O)ccc1OCc1ccccc1 (configuration not stated) | 47.8% (inactive)
23 | Cc1cc2c(cc1Cl)C(=O)/C(=C/c1ccccc1)O2 | 64% (inactive)
24 | COc1ccc2[nH]cc(-c3nc(N)nnc3-c3cn(C)c4ncccc34)c2c1 | 75.8% (inactive)
25 | Cc1ccc(C(=O)CSc2nc3ccc(F)cc3c(=O)n2-c2ccc(Cl)cc2)cc1 | 28.9% (inactive)
26 | CCCCSc1nc(NCCc2c[nH]c3ccccc23)c(C#N)c(-c2ccccc2)n1 | 39.9% (inactive)
27 | Cn1cc(-c2nc(N)nnc2-c2c[nH]c3ccc(Br)cc23)c2cccnc21 | 66.7% (inactive)
28 | CN(C)CCOc1ccc(C(=O)C2[C@H](c3ccc(Cl)cc3)[C@@H](c3ccccc3)NC23C(=O)Nc2ccc(Br)cc23)cc1 (some centres not stated) | 41.8% (inactive)
29 | CN1CCN(/C(=N\c2sc(-c3ccccc3)nc2-c2ccccc2)c2ccccc2)CC1 | 91.5% (inactive)
30 | CCCSc1nc(NCCc2c[nH]c3ccccc23)c(C#N)c(-c2ccccc2)n1 | 70.5% (inactive)
31 | CCN(CC)c1ccnc(CNCCSC(c2ccccc2)(c2ccccc2)c2ccc(OC)cc2)c1 | 4.54% (active)
32 | COc1cc2oc(-c3cccc(C(=O)Nc4cccc([N+](=O)[O-])c4)c3)cc(=O)c2c(OC)c1OC | -3.57% (active)
33 | O=C(COc1ccc(NC(=O)Nc2ccc(Cl)c(Cl)c2)cc1)N=Nc1c(O)[nH]c2ccc([N+](=O)[O-])cc12 | 84.3% (inactive)
34 | COc1cc(-c2nc3cc(Cl)c(Cl)cc3[nH]2)ccc1OCc1nnc(-c2cccs2)o1 | 68.5% (inactive)
35 | CCCCCCCCc1ccc(C(=O)Nc2ccc(C)cc2C(=O)O)cc1C | 99.9% (inactive)
36 | CCOP(=O)(OCCCl)c1nc(-c2ccc(C)cc2)oc1NCc1ccccc1 (configuration not stated) | 73.7% (inactive)
37 | NS(=O)(=O)c1ccc(N=Nc2c(O)n(CC(=O)Nc3ccccc3)c3ccccc23)cc1 | 75.3% (inactive)
38 | CC1(C)CC[C@]2(C(=O)Nc3ccccc3)CC[C@]3(C)C(=CCC4[C@@]5(C)C[C@@H](O)[C@H](O)[C@@](C)(CO)C5CC[C@]43C)C2C1 (some centres not stated) | 61.2% (inactive)

Row | SMILES | growth
39 | COc1ccccc1C(=O)NN1C(=O)/C(=C/C2=Cc3ccccc3OC2)SC1=S | 109% (inactive)
40 | COc1ccc(NC(=O)[C@H](CO)NC(=O)OC(C)(C)C)cc1C(=O)Nc1cccc(C2CC(=O)c3c(cc(OC)c(OC)c3OC)O2)c1 (some centres not stated) | 65.1% (inactive)
41 | COc1ccc(C2(SCCNCc3cc(N(C)C)ccn3)c3ccccc3C=Cc3ccccc32)cc1 | 28.2% (inactive)
42 | COc1ccc2[nH]c(O)c(N=NC(=O)COc3ccc(NC(=O)Nc4ccccc4)cc3)c2c1 | 41.8% (inactive)
43 | COc1cc(/C=C/C(=O)c2ccc(C)cc2)ccc1Oc1nc(Nc2ccc(F)cc2)nc(N(C)C)n1 | 47.1% (inactive)
44 | CCN(CC)CCOc1ccc(Nc2ncc3cc(-c4ccc(O)c(C#N)c4)c(=O)n(C)c3n2)cc1 | 77.1% (inactive)
45 | CC(/C=C1\SC(=S)N(CCCC(=O)NC(CC(C)C)C(=O)O)C1=O)=C\c1ccccc1 (configuration not stated) | 100% (inactive)
46 | COc1cc2c(c(OC)c1OC)C(=O)CC(c1cccc(NC(=O)c3cc(N)ccc3Cl)c1)O2 (configuration not stated) | 60.4% (inactive)
47 | CC(=O)OC[C@@]1(C)C2CC[C@]3(C)C(CC=C4C5CC(C)(C)CC[C@]5(C(=O)Nc5cccc(C)c5)CC[C@]43C)[C@@]2(C)C[C@@H](OC(C)=O)[C@@H]1OC(C)=O (some centres not stated) | 56.2% (inactive)
48 | CCCCc1c(Nn2cnnn2)no[n+]1[O-] | 82.2% (inactive)
49 | CC(C)Sc1nc(NCCc2c[nH]c3ccccc23)c(C#N)c(-c2ccc(F)cc2)n1 | 45.1% (inactive)
50 | C=C1CCC2C3(C)COC(c4ccc(F)cc4)OC3CCC2(C)C1CC(O)C1=CCOC1=O (configuration not stated) | 103% (inactive)
51 | NS(=O)(=O)c1ccc(N=Nc2c(O)n(CC(=O)Nc3ccccc3Cl)c3ccccc23)cc1 | 77.4% (inactive)
52 | Cc1ccccc1[C@H]1C(C(=O)c2ccc(Cl)cc2)C2(N[C@@H]1c1ccccc1)C(=O)Nc1ccc(Cl)cc12 (some centres not stated) | 29.3% (inactive)
53 | CCCCCCCCc1ccc(S(=O)(=O)Nc2ccc(CC)cc2C(=O)O)cc1 | 97.4% (inactive)
54 | CCC(C)(C)c1ccc(OCCCCN2CCN(c3ccncc3)CC2)cc1 | 66.7% (inactive)
55 | COc1ccc(C(=O)/C=C/c2ccc(Oc3nc(Nc4ccc(F)cc4)nc(N(C)C)n3)c(OC)c2)cc1 | 51.8% (inactive)
56 | S=c1c2ccccc2nc2n1CCc1c-2[nH]c2ccccc12 | 57.7% (inactive)
57 | CCOC(=O)COc1c(OC)c(OC)cc2oc(-c3cccc(C(=O)Nc4ccc(Cl)cc4)c3)cc(=O)c12 | 56.1% (inactive)
